Where “and” joins values, the source holds several entries; their conditions need not be identical. Identical values can stand only once. Results filed as inconclusive are left out. Calls of active or inactive are those of the source. Unless noted, calls come from the whole dose curve; as a rule, active = well fitted curve in the direction sought with a large enough effect; inconclusive = small, poorly fitted or top-dose-only effect, or another doubt; inactive = no such curve, though single readings can be large; an effect the other way counts as inactive or inconclusive.
Assays:
[1] = qHTS Assay for Lipid Storage Modulators (AID 1519; calls by dose curve; for activity change, negative = inhibition: % is set by controls: 0 for no effect and ±100 for the full control effect); conditions: Drosophila S3 cells, BODIPY lipid droplet/cell ratio, laser cytometry, cells loaded with oleic acid
How it was run: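 Cells seeded at 5,000 per well were treated with compounds over a concentration series and loaded with oleic acid (400 uM, as added). Lipid droplet fluorescence (488 nm excitation, 500-530 nm channel) was read by laser-scanning cytometry and normalized to 20 uM Triacsin C.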

[2] = biological target: DNA repair nuclease/redox regulator APEX1 (Homo sapiens) (UniProt P27695); experiment: qHTS Validation Assay for Inhibitors of the Human Apurinic/apyrimidinic Endonuclease 1 (APE1) (AID 1705;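 note: TAMRA fluorescence gain over two minutes as APE1 cuts a quenched THF abasic duplex; % is set by controls: 0 for no effect and ±100 for the full control effect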); conditions: purified APE1 endonuclease activity, fluorescence, titration; series mostly up to 57.1 µM
How it was run: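 Read-out: TAMRA fluorescence (525 nm ex, 598 nm em) from cleavage of a quenched THF abasic-site duplex, 50 nM final; activity taken as intensity change between third and first of three reads 60 s apart.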

[3] = Counterscreen for APE1 Inhibitors: Fluorescent Dye Displacement Validation Assay (AID 1707); conditions: fluorescent dye displacement from DNA; series mostly up to 57.1 µM;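 note: plate controls were ThO with dsDNA and no compound for no effect and ThO without dsDNA for full effect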
How it was run: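 Signal: ThO fluorescence (ex 480 nm/em 540 nm) on binding 50 nM dsDNA; displacement by test compound reduces it. Conditions: 250 nM dye, 50 mM Tris-HCl pH7.5, 2 mM MgCl2, 50mM NaCl, 0.01% Tween-20.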

[4] = biological target: Endonuclease 4 (Escherichia coli (strain K12)) (UniProt P0A6C1); experiment: Counterscreen for APE1 Inhibitors: qHTS Validation Assay for Inhibitors of Endonuclease IV (AID 1708); note: % is set by controls: 0 for no effect and ±100 for the full control effect; conditions: E. coli endonuclease IV, DNA cleavage fluorescence; series mostly up to 57.1 µM
How it was run: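 Incision of a double-stranded 50 nM TAMRA/BHQ-2 abasic substrate was followed kinetically (525/598 nm, reads every 60 s) after 15 min enzyme–compound preincubation with 2 nM EndoIV in pH 7.5 Tris buffer with MgCl2, DTT and Tween-20; concentration-response format.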

[5] = qHTS for differential inhibitors of proliferation of Plasmodium falciparum line 7G8 (AID 1815); conditions: Plasmodium falciparum 7G8 proliferation inhibition; series mostly up to 28.7 µM;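 note: parasite growth measured after three days of incubation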; note: potency is the fitted concentration of half-maximal effect;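 for activity change, negative = inhibition: plate controls were vehicle wells for no effect and reference inhibitor wells for full effect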
[6] = qHTS for differential inhibitors of proliferation of Plasmodium falciparum line GB4 (AID 1816); conditions: Potency: Plasmodium falciparum GB4 proliferation inhibition; series mostly up to 28.7 µM;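 note: parasite growth measured after 72 h incubation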; note: potency is the fitted concentration of half-maximal effect;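 for activity change, negative = inhibition: 0% = vehicle DMSO and -100% = reference inhibitor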
[7] = qHTS for differential inhibitors of proliferation of Plasmodium falciparum line 3D7 (AID 1876); note: potency is the fitted concentration of half-maximal effect; conditions: P. falciparum 3D7 proliferation inhibition; series mostly up to 28.7 µM
[8] = qHTS for differential inhibitors of proliferation of Plasmodium falciparum line D10 (AID 1877); conditions: series mostly up to 28.7 µM;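 note: parasites grown with compound for 72 h before DNA staining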; note: potency is the fitted concentration of half-maximal effect;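 for activity change, negative = inhibition: plate controls were vehicle wells for no effect and reference inhibitor wells for full effect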
[9] = qHTS for differential inhibitors of proliferation of Plasmodium falciparum line Dd2 (AID 1882); conditions: Potency: Plasmodium falciparum Dd2 proliferation inhibition; series mostly up to 28.7 µM; note: nearly all actives have a fitted effect of over 65% in size; note: potency is the fitted concentration of half-maximal effect;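 for activity change, negative = inhibition: plate controls were DMSO vehicle for no effect and 0.29 µM artemisinin for full effect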
How it was run: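 SYBR Green DNA fluorescence (ex 485, em 535 nm) after overnight lysis quantifies parasite growth; compound exposure lasted 72 h at 37 C on infected red cells at 2.5% hematocrit, 0.3% parasitemia (final). Artemisinin 0.29 uM and vehicle wells define normalization.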

[10] = qHTS for differential inhibitors of proliferation of Plasmodium falciparum line W2 (AID 1883); conditions: Potency: Plasmodium falciparum W2 proliferation inhibition; series mostly up to 28.7 µM;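 note: parasites grown with compound for 72 h before lysis and staining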; note: potency is the fitted concentration of half-maximal effect;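 for activity change, negative = inhibition: 0% = vehicle wells and -100% = control inhibitor wells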
[11] = qHTS for differential inhibitors of proliferation of Plasmodium falciparum line HB3 (AID 1886); conditions: Potency: Plasmodium falciparum HB3 proliferation inhibition; series mostly up to 28.7 µM;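 note: parasites grown with compound for 72 h before SYBR Green readout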; note: potency is the fitted concentration of half-maximal effect;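 for activity change, negative = inhibition: plate controls were vehicle for no effect and reference inhibitor for full effect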
[12] = biological target: Ferritin light chain (Equus caballus) (UniProt P02791); experiment: qHTS Validation Assay for Identification of Novel General Anesthetics (AID 2323); conditions: horse apoferritin, anesthetic-site fluorescent probe displacement; series mostly up to 76.9 µM; note: % is set by controls: 0 for no effect and ±100 for the full control effect
How it was run: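 10 uM horse-spleen apoferritin + 1-AMA (50% saturated, PBS); cpd pin-transferred, 10 min RT. Ex 380/Em 535 nm endpoint. Activity normalized between free 1-AMA and 1-AMA/apoferritin; 4-parameter Hill fit of concentration-response.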

[13] = biological target: ATP-dependent DNA helicase Q1 (Homo sapiens) (UniProt P46063); experiment: qHTS Validation Assay for Inhibitors of RecQ-Like Dna Helicase 1 (RECQ1) (AID 2353); conditions: recombinant RECQ1 helicase DNA unwinding assay; series mostly up to 25.6 µM;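 note: plate controls were DMSO vehicle for no effect and enzyme-free control for full effect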
How it was run: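 RECQ1T1 50 nM; forked duplex (20 bp + 30-nt ss tails) 200 nM, ATP 2 mM final; pH 8.0, 2 mM MgCl2, 2.5 ug/ml poly(dI-dC); 15 min compound preincubation; discontinuous kinetic read over 2 h at RT.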

[14] = biological target: RecQ-like DNA helicase BLM (Homo sapiens) (UniProt P54132); experiment: qHTS Validation Assay for Inhibitors of Bloom's syndrome helicase (BLM) (AID 2364); conditions: BLM helicase DNA unwinding, fluorescence, in vitro; series mostly up to 57.1 µM;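 note: plate controls were DMSO vehicle for no effect and enzyme-free control for full effect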
How it was run: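 Forked 20-bp duplex substrate (200 nM, TAMRA/BHQ-2) plus 2 mM ATP added after 15 min compound preincubation with 50 nM enzyme, pH 8.0, poly(dI-dC) 2.5 ug/ml. Strand separation followed by fluorescence (525/598 nm) over 2 h, normalized to enzyme-free and DMSO controls.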

[15] = Cytometric Cell-Based qHTS for Inhibitors of the mTORC1 Signaling Pathway in MEF (Tsc2-/-, p53-/-) Cells (AID 2660); conditions: mTORC1 pathway cytometry; series mostly up to 38.3 µM;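 note: Tsc2 and p53 null MEFs carrying empty vector with compound for 24 h; percent of cells above a phospho-rpS6 to PI ratio cutoff in each well; plate controls were DMSO for no effect and rapamycin for full effect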
How it was run: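 Readout: Alexa-488 phospho-rpS6 (Ser235/236) intensity divided by PI intensity, thresholded against 7.5 nM rapamycin wells and reported as % positive cells. PI cell count served as the viability measure. Compound exposure was 24 hrs at 37 degree Celsius.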

[16] = High Content Imaging Cell-Based qHTS for Inhibitors of the mTORC1 Signaling Pathway in MEF (Tsc2-/-, p53-/-) Cells (AID 2666); conditions: series mostly up to 38.3 µM;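 note: percent of cells scored positive for phospho-rpS6 Ser235/236 immunostaining by imaging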
How it was run: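 Tsc2-/-, p53-/- MEFs (empty-vector stable) grown in DMEM + 10% FBS were exposed to compounds for 24 hrs at 37 degree Celsius, fixed, and stained with Alexa-488 anti-phospho-rpS6 Ser235/236 plus Hoechst. Imaging gave the percentage of positive cells per well.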

[17] = High Content Imaging Cell-Based qHTS for Inhibitors of the mTORC1 Signaling Pathway in MEF Cells (AID 2667); conditions: series mostly up to 38.3 µM;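 note: Tsc2-/- p53-/- MEFs stably re-expressing wild-type Tsc2 exposed 24 h; plate controls were DMSO wells for no effect and rapamycin control wells for full effect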
How it was run: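 Tsc2-/-, p53-/- MEFs stably re-expressing WT Tsc2, grown in DMEM + 10% FBS, were treated with compounds for 24 hrs at 37 degree Celsius, fixed, and stained with Alexa-488 phospho-rpS6 Ser235/236 antibody plus Hoechst; results given as % positive cells.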

[18] = Validation of Assay for Modulators of Lamin A Splicing (AID 1459; active = well fitted curve in the direction sought with a large enough effect in the signal ratio; the % refers to the signal ratio;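 note: cells exposed to compound for two days before reading; 0% is about no effect; ratio rise marks activators and ratio drop marks inhibitors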); conditions: Lamin A splicing dual RFP/GFP fluorescence reporter; series mostly up to 9.22 µM
How it was run: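 Readout: ratio of GFP (500-530 nm) to RFP (575-640 nm) total object intensity by 488 nm laser-scanning cytometry after 48 hrs. Cells were HeLa S3 clones carrying lamin A-EGFP minigene plus DsRed2 viability reporter; vehicle 0.5% DMSO final.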

[19] = qHTS Assay for Modulators of Human Peripheral Myelin Protein 22 (PMP22) Expression/Activity (AID 1967; active = well fitted curve in the direction sought with a large enough effect in the signal ratio; the % refers to the signal ratio;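 note: 0% = untreated cells and 100% end not stated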); conditions: Cell-based PMP22 reporter, dual-color luciferase ratio, mouse Pmp22 promoter in mouse Schwann cells; series mostly up to 115 µM
How it was run: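 Mouse MSC80 Schwann line, Pmp22 promoter–CBG68 reporter, EF-alpha–CBR internal control. 24h compound exposure, 37 °C/5% CO2, DMEM + 10% FBS. Readout: corrected green/red luminescence ratio, normalized to untreated cells; concentration-response curves fitted and classified.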

[20] = measured here: cell count channel max response
[21] = measured here: lipid channel max response

Chain of DNA repair nuclease/redox regulator APEX1 (Homo sapiens) (P27695 whole entry, looked up): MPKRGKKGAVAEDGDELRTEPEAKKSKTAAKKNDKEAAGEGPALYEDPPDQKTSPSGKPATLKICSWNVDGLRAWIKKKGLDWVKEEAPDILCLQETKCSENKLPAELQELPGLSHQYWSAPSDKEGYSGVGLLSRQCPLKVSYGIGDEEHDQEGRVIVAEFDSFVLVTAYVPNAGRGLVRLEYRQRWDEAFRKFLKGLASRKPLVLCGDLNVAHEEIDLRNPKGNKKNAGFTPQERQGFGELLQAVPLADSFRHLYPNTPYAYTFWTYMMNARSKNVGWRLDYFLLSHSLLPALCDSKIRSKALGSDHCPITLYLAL
Chain of RecQ-like DNA helicase BLM (Homo sapiens) (P54132 whole entry, looked up): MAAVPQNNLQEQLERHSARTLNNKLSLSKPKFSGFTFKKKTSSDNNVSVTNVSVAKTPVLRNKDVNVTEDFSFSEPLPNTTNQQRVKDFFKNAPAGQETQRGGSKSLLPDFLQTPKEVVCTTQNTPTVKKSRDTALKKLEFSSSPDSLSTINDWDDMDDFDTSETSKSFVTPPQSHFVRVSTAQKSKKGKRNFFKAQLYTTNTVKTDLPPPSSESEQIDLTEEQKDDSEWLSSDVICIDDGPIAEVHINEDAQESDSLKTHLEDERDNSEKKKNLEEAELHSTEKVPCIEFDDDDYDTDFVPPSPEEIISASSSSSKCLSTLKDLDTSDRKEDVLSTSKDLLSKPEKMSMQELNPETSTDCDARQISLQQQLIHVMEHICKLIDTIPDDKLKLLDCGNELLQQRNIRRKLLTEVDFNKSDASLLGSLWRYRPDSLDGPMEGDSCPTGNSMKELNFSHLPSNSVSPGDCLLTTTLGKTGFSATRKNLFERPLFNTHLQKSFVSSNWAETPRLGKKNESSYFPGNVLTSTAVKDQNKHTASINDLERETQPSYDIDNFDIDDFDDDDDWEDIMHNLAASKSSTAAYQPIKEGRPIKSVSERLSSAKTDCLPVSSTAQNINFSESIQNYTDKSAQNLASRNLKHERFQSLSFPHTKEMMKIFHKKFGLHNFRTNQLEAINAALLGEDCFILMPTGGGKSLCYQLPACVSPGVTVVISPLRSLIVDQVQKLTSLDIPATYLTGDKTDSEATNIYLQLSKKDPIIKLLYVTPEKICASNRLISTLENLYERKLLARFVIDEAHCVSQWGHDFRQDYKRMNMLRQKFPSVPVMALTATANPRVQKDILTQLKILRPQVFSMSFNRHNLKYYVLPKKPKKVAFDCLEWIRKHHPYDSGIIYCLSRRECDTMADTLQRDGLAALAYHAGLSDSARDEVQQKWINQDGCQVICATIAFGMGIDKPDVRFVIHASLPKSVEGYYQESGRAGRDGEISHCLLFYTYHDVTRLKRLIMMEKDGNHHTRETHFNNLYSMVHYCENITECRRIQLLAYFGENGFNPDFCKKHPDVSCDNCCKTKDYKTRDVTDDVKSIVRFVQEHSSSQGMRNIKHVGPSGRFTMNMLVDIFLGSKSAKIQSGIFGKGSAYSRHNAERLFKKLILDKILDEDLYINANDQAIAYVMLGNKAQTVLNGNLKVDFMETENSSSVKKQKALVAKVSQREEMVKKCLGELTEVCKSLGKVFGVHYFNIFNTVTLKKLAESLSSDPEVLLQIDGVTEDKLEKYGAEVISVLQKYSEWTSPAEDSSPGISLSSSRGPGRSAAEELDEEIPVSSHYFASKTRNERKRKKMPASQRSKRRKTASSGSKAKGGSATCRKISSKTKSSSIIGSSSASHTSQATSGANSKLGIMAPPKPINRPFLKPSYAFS
Chain of ATP-dependent DNA helicase Q1 (Homo sapiens) (P46063 whole entry, looked up): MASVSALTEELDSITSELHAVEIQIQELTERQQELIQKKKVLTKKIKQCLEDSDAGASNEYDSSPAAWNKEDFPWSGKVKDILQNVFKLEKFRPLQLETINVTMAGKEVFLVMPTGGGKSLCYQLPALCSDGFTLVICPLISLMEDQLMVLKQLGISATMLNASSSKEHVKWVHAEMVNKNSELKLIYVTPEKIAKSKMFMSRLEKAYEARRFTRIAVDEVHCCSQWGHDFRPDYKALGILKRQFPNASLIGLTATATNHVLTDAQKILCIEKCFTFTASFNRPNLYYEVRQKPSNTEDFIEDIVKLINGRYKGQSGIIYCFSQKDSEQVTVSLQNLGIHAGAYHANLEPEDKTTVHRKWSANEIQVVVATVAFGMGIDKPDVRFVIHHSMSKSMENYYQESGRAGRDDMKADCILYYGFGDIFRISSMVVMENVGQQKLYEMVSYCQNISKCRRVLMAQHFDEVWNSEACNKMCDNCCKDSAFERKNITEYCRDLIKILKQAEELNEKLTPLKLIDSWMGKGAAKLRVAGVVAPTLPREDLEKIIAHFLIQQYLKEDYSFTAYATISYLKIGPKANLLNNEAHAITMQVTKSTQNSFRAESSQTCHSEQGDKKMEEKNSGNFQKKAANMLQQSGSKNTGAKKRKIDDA
Chain of Ferritin light chain (Equus caballus) (P02791 2-175 limits assumed): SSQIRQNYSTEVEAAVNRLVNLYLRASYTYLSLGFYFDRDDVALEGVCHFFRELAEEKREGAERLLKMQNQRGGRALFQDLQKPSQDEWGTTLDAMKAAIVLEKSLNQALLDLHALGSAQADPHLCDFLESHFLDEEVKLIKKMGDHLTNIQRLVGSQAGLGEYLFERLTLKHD

CN1CCC(=C2c3ccccc3C=Cc3ccccc32)CC1
4.35% and -11%: max response [1, 20]
active: Potency [5] 5.01 µM | Potency [6] 8.91 µM | Potency [7] 11.2 µM | Potency [8] 12.6 µM | Potency [9] 5.01 µM | Potency [10] 2.82 µM | Potency [11] 11.2 µM
inactive: activity change, negative = inhibition ([1]; at 25.7 µM (top of the series)) -4.01% | activity change, negative = inhibition ([1]; at 57.5 µM (top of the series)) 0.516% | Potency [2] | Potency [3] | Potency [4] | Potency [12] | Potency [13] | Potency [14] | outcome [15] | Potency [16] | Potency [17]
-0.358% and -12.9%: max response [1, 21]

NCCS(=O)(=O)O
-11.2% and -31.9%: max response [1, 20]
15.8% and -31.4%: max response [1, 21]
inactive: outcome [18] | activity change, negative = inhibition ([1]; at 57.5 µM (top of the series)) 4.96% and -0.7% | Potency [2] | Potency [3] | Potency [4] | Potency [5] | Potency [6] | Potency [7] | Potency [8] | Potency [9] | Potency [10] | Potency [11] | Potency [19] | Potency [13] | outcome [15] | Potency [16] | Potency [17]

O=C1N(c2ccccc2)c2ccccc2C1(Cc1ccncc1)Cc1ccncc1
active: Potency [5] 8.91 µM | Potency [6] 12.6 µM | Potency [10] 10 µM | Potency [11] 11.2 µM
inactive: outcome [18] | Potency [2] | Potency [3] | Potency [4] | Potency [9] | Potency [19] | Potency [13] | Potency [14] | outcome [15] | Potency [16] | Potency [17]

CC1COc2c(N3CCN(C)CC3)c(F)cc3c(=O)c(C(=O)O)cn1c23 (centres undefined)
active: Potency [10] 14.1 µM
inactive: outcome [18] | activity change, negative = inhibition ([1]; at 57.5 µM (top of the series)) 6.1% and 7.75% | Potency [2] | Potency [4] | Potency [9] | Potency [19] | Potency [13] | Potency [14] | outcome [15] | Potency [16] | Potency [17]
20.7% and 20.3%: max response [1, 21]
10.5% and 11.1%: max response [1, 20]

CCOC(=O)C(C)(C)Oc1ccc(Cl)cc1
inactive: outcome [18] | Potency [2] | Potency [3] | Potency [4] | Potency [5] | Potency [6] | Potency [7] | Potency [8] | Potency [9] | Potency [10] | Potency [11] | Potency [13] | Potency [14] | outcome [15] | Potency [16] | Potency [17]

Clc1ccc2c(c1)C(N1CCNCC1)=Nc1ccccc1O2
-7.98% and 5.5% and 12.2%: max response [1, 21]
active: Potency [5] 7.08 µM | Potency [6] 5.62 µM | Potency [9] 11.2 µM | Potency [10] 5.62 µM | Potency [11] 11.2 µM
inactive: outcome [18] | activity change, negative = inhibition ([1]; at 25.7 µM (top of the series)) -5.1% | activity change, negative = inhibition ([1]; at 57.5 µM (top of the series)) 3.92% and 1.18% | Potency [2] | Potency [3] | Potency [13] | Potency [14] | Potency [16]
-3.99% and 1.39% and 11.5%: max response [1, 20]

CN(C)c1nc(N(C)C)nc(N(C)C)n1
2.91% and 27.7% and 12.4%: max response [1, 21]
inactive: outcome [18] | activity change, negative = inhibition ([1]; at 25.7 µM (top of the series)) -1.28% | activity change, negative = inhibition ([1]; at 57.5 µM (top of the series)) 7.55% and -0.1% | Potency [2] | Potency [4] | Potency [5] | Potency [6] | Potency [7] | Potency [8] | Potency [9] | Potency [10] | Potency [11] | Potency [19] | Potency [12] | Potency [13] | outcome [15] | Potency [16] | Potency [17]
4.02% and 17.6% and 11.3%: max response [1, 20]

Source: PubChem BioAssay (NCATS)
